From PubChem
SARS PLpro yeast – qHTS of Yeast-based Assay for SARS-CoV PLP; S. cerevisiae expressing SARS-CoV PLpro, growth rescue; Potency, µM (series often up to 32.9 µM), for inactives: top-dose activity, positive = growth rescue, hits mostly activators; 330,000 tested, 0.19% active; AID 485353, 2010; further: potency means the concentration at half of the fitted maximal effect; 0% is about no effect; nearly all actives have a fitted effect of over 55% in size
Pf growth 96h – Primary qHTS for delayed death inhibitors of the malarial parasite plastid, 96 hour incubation | P. falciparum luciferase reporter growth, 96 h | 320,000 tested, 6.9% active | Potency, µM (doses to about 28.7 µM), for the others: at the highest dose activity change, negative = inhibition, most hits filed as inhibitors; active means well fitted inhibition curve with a large enough effect; inconclusive means small, poorly fitted or top-dose-only effect, or another doubt; inactive means no such curve, though single readings can be large or run the other way; further: potency means the concentration at half of the fitted maximal effect; on the % scale 0 is the no-effect control and ±100 the full control effect
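Two-generation exposure (96 h) targets delayed-death phenotype. Reporter parasites carrying integrated firefly luciferase, in red cells at 2% hematocrit and 0.05% parasitemia final, kept at 37 C, 5% CO2; luminescence loss indicates inhibition.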
Pf growth 48h – Primary qHTS for delayed death inhibitors of the malarial parasite plastid, 48 hour incubation; AID 504832, 2011; 310,000 tested, 5.9% active; Potency, µM (series often up to 28.7 µM), for the others: at the top dose activity change, negative = inhibition, actives largely listed as inhibitors; P. falciparum luciferase growth in erythrocytes, 48 h; active means well fitted inhibition curve with a large enough effect; inconclusive means small, poorly fitted or top-dose-only effect, or another doubt; inactive means no such curve, though single readings can be large or run the other way; further: potency means the concentration at half of the fitted maximal effect; on the % scale 0 is the no-effect control and ±100 the full control effect
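Luciferase-expressing P. falciparum in infected erythrocytes (2% hematocrit, 0.1% parasitemia final) in RPMI 1640/0.5% Albumax were exposed to compound for 48 hours at 37 C, 5% CO2; growth read as luminescence.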
Shiga toxin inh – A qHTS for Small Molecule Inhibitors of Shiga Toxin | Vero cells, Shiga toxin protein synthesis inhibition reporter | AID 2315, 2010 | 290,000 tested, 9.2% active | inhibition, % at 38.7 µM; in the data active means inhibition mostly above about 28%, no sharp cut-off; inactive means mostly below about 43%; further: 0% is about no effect
Cycloheximide cs – Cycloheximide Counterscreen for Small Molecule Inhibitors of Shiga Toxin; cell reporter, cycloheximide protein synthesis inhibition counterscreen; 300,000 tested, 12% active; AID 2314, 2010; max response, %; in the data active means max response mostly above about 13%, no sharp cut-off; inactive means mostly below about 14%; further: read at 38.3 µM for the half of the compounds with a filed dose; 0% is about no effect
NS1 function inh – qHTS Assay for Inhibitors of Influenza NS1 Protein Function. Potency, µM (titrated, usually from 46.1 µM), for inactives: top-dose activity, positive = more growth. 270,000 tested, 0.4% active. AID 2326, 2010; further: potency means the concentration at half of the fitted maximal effect; actives are rising curves; nearly all actives have a fitted effect of over 50% in size
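Read-out: OD600 growth recovery of NS1-expressing budding yeast. Cells grown overnight at 30C in -URA glucose medium, washed, resuspended and diluted 1:100 in 2% galactose assay medium, pH 6.0. Same strain lacking NS1 served as positive control.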
Active calls of the source: *; i = inactive; ? = inconclusive; . = not tested or not shown. Shown are actives, neighbours in structure and some others; about 21% of the full set was active somewhere. Unless noted, the call rests on the fitted dose curve.

SMILES	SARS PLpro yeast	Pf growth 96h	Pf growth 48h	Shiga toxin inh	Cycloheximide cs	NS1 function inh
Cc1ccc([N+](=O)[O-])c(OCCCN2C(=O)NC(C)(C)C2=O)c1	1%	-5%	11%	57	19*	11%
C=C1C(=O)OC(CCCCCCCC)C1C(=O)O (stereo not drawn)	.	.	.	-9	-4	.
O=C(O)COc1ccc(/C=N/NC(=O)Cc2ccc(Cl)cc2)cc1	0%	-21%	?	5	-2	1%
COc1ccc(C)cc1NC(=O)CNC(c1ccccc1)c1ccccc1	1%	?	7.4µM*	5	7	-4%
CC1CN(C(c2cccs2)c2sc3ncnn3c2O)CC(C)O1 (stereo not drawn)	10%	?	-2%	-4	-3	2%
O=C(Cn1c(CO)nc2ccccc21)Nc1ccc2c(c1)OCCCO2	-8%	1%	20%	.	.	.
Cc1csc(SCC(=O)Nc2ccccc2)n1	-2%	8%	0%	66*	11*	?
CC/C(=N\N1CCCCCC1)c1c(O)n(-c2ccccc2C)c(=O)[nH]c1=O	16%	4.7µM*	?	-3	-7	2%
CCOC(=O)c1cnc(SCC(=O)Nc2nc(C)c(C)s2)nc1N	-7%	?	47%	17	3	-30%
COCCNC(=O)C(C)OC(=O)c1cc2sccc2n1C (stereo not drawn)	-1%	?	11%	-9	-2	2%
O=C(Nc1ccc(Cl)cc1)C1CCC(=O)N1Cc1ccccc1Cl (stereo not drawn)	7%	4.7µM*	9.3µM*	-10	-2	-1%
CCOC(=O)CSc1nc2ccccc2c(=O)n1CCC(=O)NCCc1ccc(OC)c(OC)c1	-1%	?	.	1	3	-1%
Cc1cccc(N2CCN(C(=O)CNC(=O)c3ccccc3)CC2)c1C	0%	-25%	-25%	63*	33*	-2%
O=C(Nc1cc(Cl)ccc1Oc1ccccc1)c1ccccc1F	-25%	-3%	?	14	4	-10%
Cc1c(C(=O)Nc2cccc([N+](=O)[O-])c2)csc1-c1ccccc1	-3%	-41%	112%	83*	46*	15%
Nc1nc(SCC(=O)Nc2ccc([N+](=O)[O-])cc2)[nH]c(=O)c1NC(=O)c1ccc(Br)cc1	-3%	?	12%	-1	-1	?
O=C(CSCc1ccc(F)cc1)Nc1ccccc1C(=O)N1CCOCC1	-7%	3%	15%	-11	-6	8%
COc1ccc(CNC(=O)CCSCc2cccc(Cl)c2)cc1	15%	77%	1%	-9	-3	-2%
O=C(COc1ccc(S(=O)(=O)N2CCCC2)cc1)N1CCCC1	1%	-2%	-30%	48	-2	-4%
Cc1ccc(C)c(S(=O)(=O)NCc2ccc(C(=O)N3CCCCC3C)cc2)c1 (stereo not drawn)	1%	4.1µM*	.	-10	-7	-3%
OC[C@@H]1O[C@H](OC2[C@@H](O)[C@@H](O)[C@@H](O)O[C@@H]2CO)[C@H](O)[C@@H](O)[C@@H]1OC1O[C@H](CO)[C@@H](O)[C@H](O)[C@@H]1O (stereo partly drawn)	.	.	.	-5	-4	.
C=C1CCN(C(C(=O)O)C(C)C)S(=O)(=O)c2ccccc21 (stereo not drawn)	.	.	.	-1	-7	.
Cc1ccc(C(=O)Oc2oc(-c3ccco3)nc2C=Nc2ccc(Cl)cc2)cc1	-28%	23%	15%	99*	36*	-37%
CCN(CC)c1ccc(NC(=O)C2CCCN(S(=O)(=O)c3cccnc3)C2)c(C)c1 (stereo not drawn)	-1%	9.3µM*	.	12	21	-24%
CC(C)(C)C(=O)COC(=O)c1ccc(N)c([N+](=O)[O-])c1	-2%	44%	32%	83*	43*	.
Cc1ccc(NC(=O)c2cccc(S(=O)(=O)N3CCc4ccccc4C3)c2)nc1	4%	9.3µM*	7.4µM*	.	.	.
CC1=CC(C)(C)Nc2ccc(OC(=O)CCN3C(=O)c4ccccc4C3=O)cc21	?	6%	13µM*	23	22*	-16%
CCOc1ccc(OCC(=O)Nc2ccccc2N2CCCC2)cc1	-7%	12µM*	?	.	.	.
